# TDP1 cell noCPT: qHTS for Inhibitors of human tyrosyl-DNA phosphodiesterase 1 (TDP1): qHTS in cells in absence of CPT; 15% of 420,000 active; Potency, µM (highest dose often 46.2 µM), without a hit: at the top dose activity change, negative = growth inhibition, actives largely listed as inhibitors; DT40 Tdp1-/- hTDP1 cells, no CPT, ATP luminescence, 48 h; AID 686978, 2013; also: potency is read from the fitted curve at half-maximal effect; nearly all actives have a fitted effect of over 55% in size
#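 Chicken DT40 Tdp1-/- cells complemented with human TDP1, screened without camptothecin (DMSO vehicle only), 400 cells/well. Compounds pin-transferred, cells incubated at 37 °C for at least 48 hr. Growth read as ATP-dependent luminescence (CellTiter-Glo, 30 min at RT).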
# IL-1B inflam inh: qHTS for Inhibitors of Inflammasome Signaling: IL-1-beta AlphaLISA Primary Screen | THP-1 LPS/ATP IL-1B secretion, AlphaLISA, 16 h; active compounds read low | activity change, % at 57.5 µM | 4.7% of 360,000 active | AID 743279, 2014; in the data active = activity change below about -50%; inconclusive = mostly about -30% to -49%
#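 THP-1 cells pretreated 1 hr with compounds (up to 57.5 uM final), then stimulated with LPS (250 ng/mL final) plus ATP (1.25 mM final); secreted IL-1B measured by AlphaLISA after 16 hr, decreased signal indicating inhibition.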
# HT1080-NT tox: qHTS for induction of synthetic lethality in tumor cells producing 2HG: qHTS for the HT-1080-NT fibrosarcoma cell line. Potency, µM (titrated, usually from 46.1 µM), for inactives: at the top dose activity, negative = less viability, actives largely listed as cytotoxic. HT-1080-NT fibrosarcoma viability, CellTiter-Glo ATP luminescence, 48 h. 1.6% of 360,000 active;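 also: NT is the 2HG producing partner of a matched IDH1 knockdown line; potency is read from the fitted curve at half-maximal effect; 0% = DMSO-treated cells and -100% = media-only wells without cells; nearly all actives have a fitted effect of over 55% in size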
#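 Toxicity toward the 2HG-producing NT line was scored as %Activity, normalised to DMSO and no-cell wells, from CellTiter-Glo luminescence after 48 hours' treatment.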
# HT1080 IDH1KD tx: qHTS for induction of synthetic lethality in tumor cells producing 2HG: qHTS for the HT-1080-IDH1KD cell line. HT-1080 IDH1 knockdown viability, ATP luminescence, 48 h. Potency, µM (titrated, usually from 46.1 µM), for the others: top-dose activity, negative = toxicity, hits mostly cytotoxic. 2% of 360,000 active. AID 686971, 2013;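 also: potency is read from the fitted curve at half-maximal effect; 0% = DMSO wells and -100% = cell-free medium wells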
#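 After a 2 h attachment period, IDH1KD HT-1080 cells took pin-transferred compound for 48 h at 37 °C; ATP-based luminescence after 10 min room-temperature reagent incubation reported viability.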
# DT40 TDP1 CPT: qHTS for Inhibitors of human tyrosyl-DNA phosphodiesterase 1 (TDP1): qHTS in cells in presence of CPT; chicken DT40 Tdp1-/-;hTDP1 cells + 20 nM CPT, ATP luminescence, 48 h; Potency, µM (top dose mostly 46.2 µM), for inactives: top-dose activity change, negative = growth inhibition, hits mostly inhibitors; 12% of 420,000 active; AID 686979, 2013; also: potency is read from the fitted curve at half-maximal effect; nearly all actives have a fitted effect of over 55% in size
#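 Chicken DT40 Tdp1-/- cells complemented with human TDP1, 400 cells/well, exposed to compounds plus 20 nM camptothecin for at least 48 h at 37 C; viability read as ATP content by CellTiter-Glo luminescence.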
# Active calls of the source: *; ? = inconclusive; . = not tested or not shown. The list is not random: actives were taken first. Their share in the collection is about 19%. Unless noted, calls follow the shape of the dose curve; as a rule, active = well fitted curve in the direction sought with a large enough effect; inconclusive = small, poorly fitted or top-dose-only effect, or another doubt; inactive = no such curve, though single readings can be large; an effect the other way counts as inactive or inconclusive. Unless noted, % is scaled to controls: 0 for no effect and ±100 for the full control effect.
SMILES,TDP1 cell noCPT,IL-1B inflam inh,HT1080-NT tox,HT1080 IDH1KD tx,DT40 TDP1 CPT
COc1ccc(S(=O)(=O)NCCc2cn3nc(C)c(C)nc3n2)cc1C,13%,-13,14%,5%,-9%
COCOc1cc(O)c(C(=O)/C=C/c2ccccc2)c(OCOC)c1,18µM*,-103*,?,?,15µM*
O=C(CCNC(=O)C1CCN(S(=O)(=O)c2ccc(F)cc2)CC1)NCc1ccncc1,26%,5,5%,15%,-1%
Cc1ccc(NC(=O)N2CC=C(c3c[nH]c4ccccc34)CC2)cc1Cl,10µM*,.,.,.,18µM*
CCn1nc(C)c(/C=N/NC(=O)Cn2nccc2C)c1C,-1%,22,13%,7%,-16%
COc1ccc(C(C(=O)NC(C)(C)C)N(C(=O)CCC(=O)Nc2cc(C)on2)c2ccc(C)c(C)c2)cc1 (configuration not stated),?,?,?,-8%,?
NNc1nc(Nc2ccccc2)nc(Nc2ccccc2)n1,?,-24,-28%,?,16µM*
COc1ccc(Nc2ncnc3c2nc2n3CCCCC2)cc1,?,.,.,.,-19%
CCCc1nc2nc(C)c(NS(=O)(=O)c3ccc(C)c(C)c3)c(=O)n2[nH]1,9%,11,7%,-4%,0%
CC[C@H](C)[C@H]1CNC(=O)C(=O)N1CC1CCN(CCc2ccccc2)CC1,3%,-3,11%,8%,2%
O=C(CN1CCOCC1)Nc1cc(C(F)(F)F)ccc1Cl,-22%,-4,-10%,9%,-23%
O=S(=O)(Nc1nc(-c2sccc2Cl)cs1)c1cc(Cl)ccc1Cl,-22%,35,-16%,-28%,-22%
Cc1ccc(S(=O)(=O)NCCc2cc3ccc(C)cc3[nH]c2=O)cc1,-26%,20,4%,-11%,-23%
COC(=O)C1(Cc2cc(-c3ccc([N+](=O)[O-])cc3)no2)CCN(C(=O)OC(C)(C)C)CC1,21µM*,-18,4%,4%,?
CCN(CC)c1ccc(NC(=O)C2CCN(S(=O)(=O)c3c(C)noc3/C=C/c3ccccc3F)CC2)c(C)c1,16µM*,.,.,.,21µM*
O=C(NCc1ccc(OC(F)(F)F)cc1)c1ccc2c(c1)S(=O)(=O)c1ccccc1C2=O,15µM*,-28,-10%,-12%,23µM*
CN(c1cccc(NC(=O)CSc2ccc(Cl)cc2)c1)S(C)(=O)=O,11µM*,-14,?,?,10µM*
Cc1ccc(NC(=O)Nc2cccnc2)cc1Cl,-6%,?,3%,0%,?
Cn1c(Oc2ccccc2)nc2c1c(=O)n(Cc1ccc(Cl)cc1Cl)c(=O)n2C,16µM*,.,.,.,15µM*
Cc1cc(S(=O)(=O)NC2CCN(Cc3ccccc3)CC2)c(C)cc1Cl,?,-96*,?,21µM*,?
CCOc1ccccc1Nc1sc(C(=O)c2ccccc2)c(N)c1C(=O)Nc1ccc(F)cc1,13µM*,.,.,.,?
CCCCCn1nnnc1C1(C)CCC(=O)N1Cc1ccco1 (configuration not stated),-21%,15,24%,14%,?
C[C@@H]1CN([C@H](C)CO)C(=O)c2cc(NC(=O)Nc3ccc(C(F)(F)F)cc3)ccc2O[C@H]1CN(C)S(=O)(=O)c1ccc(Cl)cc1,5.8µM*,0,-25%,-22%,5.2µM*
COc1cc(OC)cc(-c2sc3ccc(OC)cc3c2C#CCO)c1,21µM*,-18,?,?,?
COc1ccc(-c2nnc(CSc3nc4ccccc4c(=O)n3CC3CCCO3)o2)cc1OC (configuration not stated),23µM*,11,17%,14%,?
